The source of these data is PubChem BioAssay (NCATS).

Results filed as inconclusive are left out. Some of the results follow. Entries that show only a call come without a potency. Activity calls are given as the source filed them. Calls follow the shape of the dose curve; as a rule, active = well fitted curve in the direction sought with a large enough effect; inconclusive = small, poorly fitted or top-dose-only effect, or another doubt; inactive = no such curve, though single readings can be large; an effect the other way counts as inactive or inconclusive.

The target of assay [1] is Luciferin 4-monooxygenase (Photinus pyralis) (UniProt P08659). The assay can be described thus: Biochemical firefly luciferase enzyme assay for NPC (AID 624030).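 Also: purified P. pyralis luciferase at 10 nM with luciferin and ATP substrate; series mostly up to about 59 µM; nearly all actives have a fitted effect of over 70% in size.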 Summed up: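 Purified P. pyralis luciferase at 10 nM in 50 mM Tris Acetate (final), luminescence read within 5 minutes of enzyme addition to compounds. Activity normalised to PTC124 versus DMSO; concentration-response curves classed by r2, magnitude and activity.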
Sequence of Luciferin 4-monooxygenase (Photinus pyralis) (P08659 whole entry, looked up): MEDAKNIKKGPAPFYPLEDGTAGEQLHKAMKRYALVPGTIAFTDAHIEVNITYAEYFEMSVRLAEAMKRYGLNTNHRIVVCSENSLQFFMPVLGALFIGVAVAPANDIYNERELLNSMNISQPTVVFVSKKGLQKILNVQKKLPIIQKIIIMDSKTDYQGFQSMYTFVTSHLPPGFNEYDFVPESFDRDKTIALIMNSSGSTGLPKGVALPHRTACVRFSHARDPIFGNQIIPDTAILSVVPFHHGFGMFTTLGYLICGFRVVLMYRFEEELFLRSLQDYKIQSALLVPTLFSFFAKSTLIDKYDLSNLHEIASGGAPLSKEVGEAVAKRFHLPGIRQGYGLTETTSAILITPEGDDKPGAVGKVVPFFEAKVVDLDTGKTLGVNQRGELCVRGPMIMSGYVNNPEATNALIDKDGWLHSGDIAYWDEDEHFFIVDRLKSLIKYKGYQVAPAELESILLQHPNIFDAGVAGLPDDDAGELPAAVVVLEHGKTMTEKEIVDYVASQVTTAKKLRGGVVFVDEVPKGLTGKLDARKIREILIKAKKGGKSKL

Assay [2] deals with ATPase family AAA domain-containing protein 5 (Homo sapiens) (UniProt Q96QE3). The assay can be described thus: HTS assay for small molecules that inhibit ELG1-dependent DNA repair in human embryonic kidney (HEK293T) cells expressing luciferase-tagged ELG1: Hit Confirmation (AID 624248). Also: nearly all actives have a fitted effect of over 55% in size. Also: potency is read from the fitted curve at half-maximal effect. Summed up: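 HEK293T cells expressing luciferase-tagged ELG1 treated with 5-fluorouridine plus compound for 16 h at 37 C; luciferase activity then measured with ONE-Glo after 30 min at room temperature.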
Sequence of ATPase family AAA domain-containing protein 5 (Homo sapiens) (Q96QE3 whole entry, looked up, the tested form may be a part): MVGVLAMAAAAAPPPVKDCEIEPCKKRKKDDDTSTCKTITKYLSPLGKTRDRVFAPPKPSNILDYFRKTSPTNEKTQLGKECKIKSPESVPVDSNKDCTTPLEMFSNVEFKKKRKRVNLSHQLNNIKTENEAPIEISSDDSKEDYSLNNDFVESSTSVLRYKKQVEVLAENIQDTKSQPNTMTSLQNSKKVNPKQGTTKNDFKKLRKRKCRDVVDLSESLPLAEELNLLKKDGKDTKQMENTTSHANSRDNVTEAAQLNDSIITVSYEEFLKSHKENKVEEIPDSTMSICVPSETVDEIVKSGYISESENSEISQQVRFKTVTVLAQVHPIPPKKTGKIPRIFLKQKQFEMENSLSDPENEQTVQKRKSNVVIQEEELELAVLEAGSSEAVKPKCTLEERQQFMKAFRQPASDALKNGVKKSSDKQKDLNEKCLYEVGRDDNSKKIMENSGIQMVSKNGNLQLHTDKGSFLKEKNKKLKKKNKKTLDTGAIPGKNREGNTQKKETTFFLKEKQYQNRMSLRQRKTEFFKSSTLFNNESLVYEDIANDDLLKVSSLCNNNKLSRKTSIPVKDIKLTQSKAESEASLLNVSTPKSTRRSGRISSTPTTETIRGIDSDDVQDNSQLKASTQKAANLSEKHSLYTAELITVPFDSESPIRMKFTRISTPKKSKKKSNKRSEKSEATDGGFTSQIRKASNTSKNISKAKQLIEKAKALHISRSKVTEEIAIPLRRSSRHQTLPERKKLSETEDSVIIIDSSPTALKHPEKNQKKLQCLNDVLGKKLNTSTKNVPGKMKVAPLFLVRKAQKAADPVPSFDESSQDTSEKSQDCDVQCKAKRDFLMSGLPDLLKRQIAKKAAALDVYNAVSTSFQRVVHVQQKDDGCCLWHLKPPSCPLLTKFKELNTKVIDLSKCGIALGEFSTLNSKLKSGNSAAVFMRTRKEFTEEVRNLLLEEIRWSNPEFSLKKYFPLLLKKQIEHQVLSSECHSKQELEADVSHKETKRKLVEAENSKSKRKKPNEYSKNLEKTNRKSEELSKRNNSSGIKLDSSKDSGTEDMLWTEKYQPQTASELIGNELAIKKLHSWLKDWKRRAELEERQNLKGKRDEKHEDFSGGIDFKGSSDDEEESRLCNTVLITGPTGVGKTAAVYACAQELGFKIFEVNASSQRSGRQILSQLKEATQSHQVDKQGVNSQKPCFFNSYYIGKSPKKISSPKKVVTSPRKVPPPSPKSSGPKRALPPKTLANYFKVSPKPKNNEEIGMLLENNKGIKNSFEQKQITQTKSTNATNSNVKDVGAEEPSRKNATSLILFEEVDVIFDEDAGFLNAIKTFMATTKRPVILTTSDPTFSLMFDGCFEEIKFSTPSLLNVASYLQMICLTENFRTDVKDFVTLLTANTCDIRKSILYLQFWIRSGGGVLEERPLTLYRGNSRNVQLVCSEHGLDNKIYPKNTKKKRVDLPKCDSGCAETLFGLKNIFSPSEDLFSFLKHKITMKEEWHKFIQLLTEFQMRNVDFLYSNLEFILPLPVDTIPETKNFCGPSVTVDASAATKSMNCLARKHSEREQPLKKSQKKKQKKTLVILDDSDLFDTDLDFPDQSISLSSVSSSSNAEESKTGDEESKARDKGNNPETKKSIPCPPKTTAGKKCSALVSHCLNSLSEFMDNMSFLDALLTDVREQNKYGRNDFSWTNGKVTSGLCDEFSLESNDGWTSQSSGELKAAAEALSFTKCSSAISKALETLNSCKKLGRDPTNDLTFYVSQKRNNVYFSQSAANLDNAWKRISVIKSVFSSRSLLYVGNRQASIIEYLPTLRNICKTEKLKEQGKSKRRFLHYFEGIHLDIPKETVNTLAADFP

For assay [3] the target is unchanged. Briefly: qHTS screen for small molecules that inhibit ELG1-dependent DNA repair in human embryonic kidney (HEK293T) cells expressing luciferase-tagged ELG1: Hit Confirmation using MMS Stimulated ELG1 (AID 624249). Also: nearly all actives have a fitted effect of over 60% in size. Also: potency is read from the fitted curve at half-maximal effect. Summed up:
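Luminescence read-out (Amplight) of an ELG1-luc reporter in HEK293T cells after 16 h of compound exposure under MMS stimulation at 10 µM final. Inhibition appears as reduced luciferase activity.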

A short description of assay [4]: qHTS screen for small molecules that inhibit ELG1-dependent DNA repair: Hit Confirmation with MMS Viability (AID 624251). Also: potency is read from the fitted curve at half-maximal effect.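 Also: viability read 16 h after compound addition; nearly all actives have a fitted effect of over 60% in size.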 In outline:
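CellTiter-Glo viability of ELG1-luc HEK293T cells after 16 h with compound plus 10 µM MMS.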
Background: qHTS replaces the single test concentration by a dilution series.

In assay [5] the target is Cytochrome P450 3A4 (Homo sapiens) (UniProt P08684). The assay can be described thus: qHTS Assay for Activators of Cytochrome P450 3A4 (AID 885). Also: nearly all actives have a fitted effect of over 65% in size. In outline: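 CYP3A4 activity: Luciferin-PPXE O-dealkylation, 25uM substrate, 200mM KPO4, RT throughout. Read-out is luciferase luminescence; higher values reflect activation.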
Sequence of Cytochrome P450 3A4 (Homo sapiens) (P08684 whole entry, looked up): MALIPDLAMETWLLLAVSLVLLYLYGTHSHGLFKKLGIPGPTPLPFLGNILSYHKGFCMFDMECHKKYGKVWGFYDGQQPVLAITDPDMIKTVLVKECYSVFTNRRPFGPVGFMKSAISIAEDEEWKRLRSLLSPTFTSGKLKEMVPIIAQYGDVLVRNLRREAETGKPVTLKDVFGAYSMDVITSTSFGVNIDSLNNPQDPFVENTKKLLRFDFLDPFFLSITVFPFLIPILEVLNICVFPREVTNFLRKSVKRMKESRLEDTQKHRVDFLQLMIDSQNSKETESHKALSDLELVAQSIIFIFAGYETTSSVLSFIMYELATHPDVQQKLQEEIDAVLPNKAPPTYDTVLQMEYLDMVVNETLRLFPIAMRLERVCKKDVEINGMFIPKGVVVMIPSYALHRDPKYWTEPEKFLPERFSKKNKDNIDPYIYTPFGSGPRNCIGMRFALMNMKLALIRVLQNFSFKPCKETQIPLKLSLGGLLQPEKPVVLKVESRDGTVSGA
Assay [6] in a line: Confirmation and Secondary Assay for Modulators of Hemoglobin Beta Chain Splicing at IVS2 705 locus (AID 930).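 Also: HeLa cells stably expressing the EGFP-705 splicing reporter; GFP fluorescence per well restored by corrected splicing of the IVS2-705 intron in EGFP; series mostly up to about 46 µM.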 In outline:
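Read-out: total peak GFP fluorescence per well (488 nm excitation, 500-520 nm emission) by laser-scanning cytometry. Cells: HeLa EGFP-705 splicing reporter, 2 days compound exposure in Optimem/2% FCS.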

Assay [7] has as its target Luciferin 4-monooxygenase (Photinus pyralis) (UniProt P08659). The assay can be described thus: qHTS screen for small molecules that inhibit ELG1-dependent DNA repair: Hit Confirmation in Biochemical Luciferin Assay (AID 624253). Also: series mostly up to about 57 µM. Summed up: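 Steps: (1) dispense substrate reagent; (2) pin-transfer test compounds or DMSO vehicle; (3) add luciferase; (4) image luminescence with a CCD reader.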

Turning to `C[N+]1(C)CCC(OC(=O)CC(O)(c2ccccc2)C2CCCC2)C1` (centres undefined), in assay [1], the Potency entry was “inactive”.

On to `O=C(CO)[C@@H](O)C(O)[C@@H](O)CO` (some centres undefined), for which, in assay [1], the Potency result was “inactive”.

Turning to `Nc1nnc(SCC(=O)Nc2ccc3nc(SCC(=O)Nc4ccccc4)sc3c2)s1`, the Potency in assay [2] was 0.888 µM (active); in assay [3] it was 4.99 µM (active); in assay [4] it was 5.6 µM (active). As for `CO[C@@H]1[C@@H]([C@H](C)[C@@H]2O[C@@]3(CC[C@@](C)([C@H]4CC[C@@](C)([C@H]5O[C@H]([C@H]6O[C@](C)(O)[C@H](C)C[C@@H]6C)C[C@H]5O[C@H]5C[C@@H](OC)[C@H](OC)[C@@H](C)O5)O4)O3)C[C@@H](O)[C@@H]2C)O[C@@](O)(CC(=O)O)[C@H](C)[C@H]1OC`, in assay [1], the Potency result was “inactive”. The same measure, in the same setting: the entry for `CCCC(=O)O[C@]1(C(=O)COC(=O)CC)[C@@H](C)C[C@H]2[C@@H]3CCC4=CC(=O)C=C[C@@]4(C)[C@@]3(F)[C@H](O)C[C@@]21C` is “inactive”. Turning to `COc1ccccc1C(=O)Nc1ccc(C)c(S(=O)(=O)N2CCCCC2)c1`, the Potency in assay [2] and in assay [3] was 14.1 µM (active) each time. Also, the Potency entry in assay [4] is “inactive”.

Take `CCCCCCC(=O)O[C@@H]1CC[C@H]2[C@@H]3CCc4cc(O)ccc4[C@H]3CC[C@]12C`: the Potency entry in assay [1] was “inactive”.

As for `CN(C)c1ccc(O)c2c1C[C@@H]1C[C@H]3C(N(C)C)C(=O)C(C(N)=O)=C(O)[C@@]3(O)C(=O)C1=C2O` (some centres undefined), the Potency entry in assay [5] and in assay [1] was “inactive” throughout. Besides, the call in assay [6] was inactive. Turning to `CC(C)(C)NC(=O)[C@H]1CC[C@H]2[C@@H]3CC=C4C=C(C(=O)O)CC[C@@]4(C)[C@H]3CC[C@]12C`, the Potency result in assay [1] was “inactive”. Take `CN(CC1CCCO1)S(=O)(=O)c1ccc(C(=O)Nc2ccc(F)cc2)cc1` (centres undefined): the Potency in assay [2] was 9.96 µM (active); in assay [3], 22.3 µM (active).

On to `CO[C@H]1[C@@H](O)[C@H](N)[C@@H](O[C@H]2O[C@@H]([C@H](C)N)CC[C@H]2N)[C@H](O)[C@@H]1N(C)C(=O)CN`, for which the Potency result in assay [1] was “inactive”. Turning to `C=C1/C(=C\C=C2/CCC[C@@]3(C)[C@@H]([C@H](C)OCCC(C)(C)O)CC[C@@H]23)C[C@@H](O)C[C@@H]1O`, the Potency result in assay [1] was “inactive”.

For the compound `CO[C@H]1C[C@@H](O[C@@H]2[C@@H](C)O[C@@H](O[C@@H]3/C(C)=C/CC4C[C@@H](C[C@]5(C=C[C@@H](C)[C@H](C6CCCCC6)O5)O4)OC(=O)[C@@H]4C=C(C)[C@@H](O)[C@H]5OC/C(=C\C=C\[C@@H]3C)[C@]54O)C[C@H]2OC)O[C@@H](C)[C@@H]1O`, the Potency result in assay [1] was “inactive”.

In the case of `CC(C)(S)C(=O)N[C@H](CS)C(=O)O`, in assay [1], the Potency result is “inactive”. As to `OCCCNc1nccc(-c2cc(Nc3cccc(Cl)c3)ncn2)n1`, the Potency in assay [2] is 0.792 µM (active); in assay [3], 0.629 µM (active); in assay [4], 2.5 µM (active).

`C=C1C[C@@H]2[C@H]3CCC4=CC(=O)C=C[C@]4(C)[C@@]3(F)[C@@H](O)C[C@]2(C)[C@]1(O)C(=O)COC(C)=O`: the Potency result in assay [1] is “inactive”. On to `Cc1ccc(C)c(S(=O)(=O)N2CCN(c3ncnc4sccc34)CC2)c1`, for which the Potency in assay [2] is 4.99 µM (active); in assay [3], 2.81 µM (active); in assay [4], 2.5 µM (active). As to `NC(=O)c1sc2nc3c(c(-c4ccccc4)c2c1N)CCC3`, the Potency in assay [2] is 1.77 µM (active); in assay [3] it was 7.05 µM (active). Besides, in assay [4], the Potency result is “inactive”.

`CCC(C)C1OC2(C=CC1C)CC1CC(C/C=C(\C)C(OC3CC(OC)C(OC4CC(OC)C(NC(C)=O)C(C)O4)C(C)O3)C(C)/C=C/C=C3\COC4C(O)C(C)=CC(C(=O)O1)C34O)O2` (centres undefined) (tested in a mixture with another compound): in assay [1], the Potency entry is “inactive”. With `CC1CC2C3CCC4=CC(=O)C=C[C@@]4(C)[C@]3(F)C(O)C[C@]2(C)[C@]1(O)C(=O)COP(=O)(O)O` (some centres undefined), the Potency result in assay [5] and in assay [1] was “inactive” in each case. The compound was classed as inactive in assay [6]. On to `COc1cc2c(c(OC)c1OC)-c1c(cc3c(c1OC)OCO3)CC(C)C(C)(O)C2` (centres undefined), for which the Potency result in assay [1] was “inactive”. For the compound `COc1ccc(CSc2nc(N3CCOCC3)c3c(c2C#N)CC(C)(C)OC3)cc1`, the Potency in assay [2] was 0.889 µM (active). The Potency result in assay [3], in assay [4] and in assay [7] was “inactive” throughout. Consider `CC(CN1CCOCC1)C(Cc1ccccc1)(Cc1ccccc1)C(=O)N1CCCC1` (centres undefined), for which the Potency result in assay [1] was “inactive”. For `CC(=O)c1c(C)n(-c2ccc(C)cc2)c2ccc(O)cc12`, the Potency entry in assay [2], in assay [3] and in assay [4] was “inactive” in each case. As for `C/C(=C(/CCOC(=O)c1ccccc1)SS/C(CCOC(=O)c1ccccc1)=C(\C)N(C=O)Cc1cnc(C)nc1N)N(C=O)Cc1cnc(C)nc1N`, the Potency result in assay [1] was “inactive”. As for `Cc1ccc(N(Cc2ccc(C(=O)Nc3ccccc3C(=O)NCc3ccco3)cc2)S(C)(=O)=O)cc1C`, in assay [2], the Potency was 6.28 µM (active). In addition, in assay [4], the Potency result was “inactive”.

For `C#C[C@@]1(OC(C)=O)CC[C@H]2[C@@H]3CCC4=CC(=O)CC[C@@H]4[C@H]3CC[C@@]21C`, the Potency entry in assay [1] was “inactive”. Still for that read-out and setting: the entry for `CCC(=O)Oc1ccc2c(c1)CCC1C2CC[C@]2(C)C(OC(=O)CC)CCC12` (some centres undefined) is “inactive”. For the compound `COc1ccc(-c2nn(-c3ccccc3)cc2/C=C\C(=O)N2CCOCC2)cc1[N+](=O)[O-]`, the Potency in assay [2] is 1.41 µM (active). For the same compound, the Potency entry in assay [3] and in assay [4] was “inactive” each time.

On to `CC12CCC(C(=O)N3CCN(c4ncccn4)CC3)(c3nc4ccccc4nc31)C2(C)C` (centres undefined), for which the Potency in assay [2] was 7.91 µM (active). Moreover, the Potency result in assay [4] is “inactive”.
